Screening data deposited in PubChem BioAssay by National Center for Advancing Translational Sciences (NCATS).
Rows were chosen to be rich in hits. Some 21% of all compounds tested hit in one or more screens of this group.
NS1 inh: qHTS Assay for Inhibitors of Influenza NS1 Protein Function; Potency, µM (doses to about 46.1 µM), for inactives: top-dose activity, positive = more growth; 0.4% of 270,000 active; calls by dose curve; further: potency means the concentration at half of the fitted maximal effect; actives are rising curves; nearly all actives have a fitted effect of over 50% in size
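Compounds were scored for reversing the slow growth caused by influenza A NS1 in S. cerevisiae, measured by optical density at 600 nm. Assay medium contained 2% galactose at pH 6.0; NS1-free yeast of the same strain were the positive control.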
Shiga toxin inh: A qHTS for Small Molecule Inhibitors of Shiga Toxin; 9.2% of 290,000 active; inhibition, % at 38.7 µM; Vero cells, Shiga toxin protein synthesis inhibition reporter; AID 2315, 2010; in the data active means inhibition mostly above about 28%, no sharp cut-off; inactive means mostly below about 43%; further: 0% is about no effect
Pf growth 96h: Primary qHTS for delayed death inhibitors of the malarial parasite plastid, 96 hour incubation; P. falciparum luciferase reporter growth, 96 h; Potency, µM (top dose mostly 28.7 µM), for inactives: at the highest dose activity change, negative = inhibition, actives largely listed as inhibitors; 6.9% of 320,000 active; further: potency means the concentration at half of the fitted maximal effect; on the % scale 0 is the no-effect control and ±100 the full control effect
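Delayed-death screen, second-generation endpoint: infected erythrocytes, 2% hematocrit, 0.05% parasitemia final; 96 hours at 37 C, 5% CO2; luciferase detection reagent; luminescence decrease equals reduced growth.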
CHX counter: Cycloheximide Counterscreen for Small Molecule Inhibitors of Shiga Toxin. cell reporter, cycloheximide protein synthesis inhibition counterscreen. max response, %. 12% of 300,000 active; in the data active means max response mostly above about 13%, no sharp cut-off; inactive means mostly below about 14%; further: read at 38.3 µM for the half of the compounds with a filed dose; 0% is about no effect
Pf growth 48h: Primary qHTS for delayed death inhibitors of the malarial parasite plastid, 48 hour incubation | Potency, µM (top dose mostly 28.7 µM), inactives show top-dose activity change, negative = inhibition, actives largely listed as inhibitors | P. falciparum luciferase growth in erythrocytes, 48 h | 5.9% of 310,000 active; further: potency means the concentration at half of the fitted maximal effect; on the % scale 0 is the no-effect control and ±100 the full control effect
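Cell-based growth assay: transgenic P. falciparum expressing firefly luciferase, cultured in red cells within RPMI 1640 containing 0.5% w/v Albumax, 24 mM bicarbonate and gentamycin. A drop in luciferase activity indicates inhibition.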
FBPA Giardia inh: qHTS Assay for Inhibitors of Fructose-1,6-bisphosphate Aldolase from Giardia Lamblia | A8B2U2 | purified Giardia FBPA | Potency, µM (series often up to 59.6 µM), without a hit: at the top dose activity, negative = inhibition, most hits filed as inhibitors | 0.71% of 290,000 active | AID 2451, 2010; further: potency means the concentration at half of the fitted maximal effect; on the % scale 0 is the no-effect control and ±100 the full control effect; nearly all actives have a fitted effect of over 55% in size
Target sequence (A8B2U2 whole entry, looked up): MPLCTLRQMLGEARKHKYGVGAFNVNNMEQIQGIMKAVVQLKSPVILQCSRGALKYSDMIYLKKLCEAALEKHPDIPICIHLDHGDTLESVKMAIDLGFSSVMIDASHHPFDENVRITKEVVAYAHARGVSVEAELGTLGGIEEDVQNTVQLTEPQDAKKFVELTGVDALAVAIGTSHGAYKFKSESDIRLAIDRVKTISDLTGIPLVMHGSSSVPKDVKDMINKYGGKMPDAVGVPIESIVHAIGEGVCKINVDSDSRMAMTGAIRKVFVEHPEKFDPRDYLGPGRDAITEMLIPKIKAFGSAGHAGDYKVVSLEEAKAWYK
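Giardia FBPA (40 nM reagent) was preincubated 10 min at RT with compound (up to 57.5 uM final), then substrate plus GAPDH/TPI/NAD/arsenate coupling system with diaphorase/resazurin was added; resorufin fluorescence (525/598 nm) was read after 20 min.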
Numbers without * were called inactive; i = inactive; ? = inconclusive; / = no result given; + = active, no number; [ ] = remark or other dose. Unless noted, the call rests on the fitted dose curve; in most records, active means well fitted curve in the direction sought with a large enough effect; inconclusive means small, poorly fitted or top-dose-only effect, or another doubt; inactive means no such curve, though single readings can be large; an effect the other way counts as inactive or inconclusive.

SMILES	NS1 inh	Shiga toxin inh	Pf growth 96h	CHX counter	Pf growth 48h	FBPA Giardia inh
CN(CCNC(=O)Cn1c(=O)sc2ccccc21)Cc1ccccc1	2%	-9	4.7µM*	-5	/	0%
Cc1ccc(N2CN=c3s/c(=C\c4cccnc4)c(=O)n3C2)cc1	-5%	28	40%	20*	?	-3%
CCC1CCCCN1S(=O)(=O)c1ccc(C(=O)N(CCCN(C)C)c2nc3cc4c(cc3s2)OCO4)cc1 (stereo not drawn)	3%	-6	?	6	?	/
O=C(N/N=C/c1ccc(Cl)cc1Cl)c1cccc(F)c1	-7%	137*	192%	33*	172%	1%
CCOC(=O)c1cccc(NS(=O)(=O)c2c(C)[nH]c(C)c2C(=O)N2CCCC2)c1	-4%	1	?	-5	3%	1%
CCOC(=O)Cc1csc(NC(=S)NC(=O)c2ccc(C)cc2)n1	5%	-5	3.7µM*	6	2.9µM*	?
O=C(COc1cccc(Br)c1)N/N=C1\CCCc2ccccc21	/	13	28%	-4	40%	6%
Clc1ccc(SCc2csc(N3CCOCC3)n2)cc1	-7%	54*	47%	33*	152%	-14%
Cn1cc(Cl)c(/C(N)=N/OC(=O)c2ccccc2C(F)(F)F)n1	-17%	91*	58%	50*	117%	/
O=c1[nH]c2ccccc2n1CCCN1CCC(n2c(=O)[nH]c3cc(Cl)ccc32)CC1	0%	13	4.8µM*	4	11µM*	-2%
NS(=O)(=O)c1cc(C(=O)OCC(=O)Nc2ccc3[nH]c(=O)[nH]c3c2)ccc1Cl	/	/	-7%	/	-14%	/
COC(=O)C1=C(C(=O)OC)[C@@H]2N(C)c3ccc(OC)cc3[C@@]23C[C@@H](C(=O)OC)N(S(=O)(=O)c2ccc(C#N)cc2)C3=N1	/	/	/	/	/	1%[12.9 µM]
O=C(Cc1ccccc1)NNC(=O)c1ccc(Br)o1	7%	2	4%	-2	28%	-4%
Cc1ccc(NC(=O)CCC(=O)c2cccs2)c(Br)c1	-1%	115*	51%	36*	89%	10%
COc1ccc2c(c1)C(NC(=O)C(F)(F)F)CC2=O (stereo not drawn)	1%	20	11%	8	23%	3%
COc1ccc(-c2nn(-c3ccccc3)cc2CNCc2cccnc2)c(F)c1	0%	-3	0%	9	?	3%
CCCCC/C=C\C/C=C\C/C=C\CCCCC(=O)NC(C)C(=O)O (stereo not drawn)	/	/	/	/	/	1%
COc1ccccc1CNC(=O)CSc1ccc(-c2cccc([N+](=O)[O-])c2)nn1	/	-8	0%	-5	-4%	-1%
COc1ccc2[nH]c(=O)c(C(c3nnnn3C3CCCC3)N3CCN(Cc4ccc5c(c4)OCO5)CC3)cc2c1 (stereo not drawn)	1%	22	?	6	12µM*	-2%
O=C(NN1CCOCC1)c1cn(-c2ccccc2)nc1-c1cccs1	-8%	-6	32%	5	21%	-1%
CSC1=N/C(=C\c2ccc(F)cc2)C(=O)S1	-20%	-17	?	8	42%	-5%
Cc1nc(SCC(=O)NCC2CCCO2)[nH]c(=O)c1C (stereo not drawn)	/	/	4%	/	15%	/
O=c1oc2ccccc2c2oc3cc(O)c(O)cc3c12	14%	26*	71%	24*	32%	?
C=CCN1C2CCCC1CC(NC(=S)Nc1ccc(Cl)cc1)C2 (stereo not drawn)	3%	-17	29%	-6	?	0%
O=C(c1noc2c1CCc1ccccc1-2)N1CCc2ccccc2C1	-20%	60*	8%	28*	7%	-24%
COc1ccc(C2Nc3ccccc3C(=O)N2c2ccccc2)cc1Cn1cc([N+](=O)[O-])cn1 (stereo not drawn)	-5%	-10	5.2µM*	7	13µM*	0%
COc1ccc(-c2cc3c(=O)n(CC(=O)Nc4cccc(Cl)c4)ncn3n2)cc1	-3%	20	46%	2	38%	/
CCC(C)Sc1nc(O)c(Cc2ccccc2)c(=O)[nH]1 (stereo not drawn)	4%	-1	2.6µM*	-2	/	1%
